From PubChem
Many of the other results were omitted from the sample, so hits are more common in it than they were.
CD40 NFkB inh: CD40 pathway inhibition in BL2 cells. BL2 NF-kB luciferase reporter, CD40L-induced, 4 h. inhibition, % at 10 µM. 83,000 compounds, 0.94% hits;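 active = mean inhibition of at least 50% with a set share of replicates also reaching that level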;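 note: 0% = neutral control wells and 100% = IKK inhibitor VII at 50 µM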
Active calls of the source: *; [ ] = another dose, or the depositor's remark.

`Cc1ccc(NC(=O)c2ccc3c(c2)OCCO3)nc1` gave CD40 NFkB inh 63.8*.
Screening C[C@@H]1CN([C@@H](C)CO)C(=O)c2c(c3ccccc3n2C)-c2ccccc2CO[C@H]1CN(C)Cc1cccc(C(=O)Nc2ccccc2N)c1 returned CD40 NFkB inh 59.8*[25 µM].
For COc1ccc(/C=N/OCC(=O)N2CCCC2)c(OC)c1 the results were CD40 NFkB inh -18.1.
Brc1cn2ccnc2c(N2CCOCC2)n1 was read as CD40 NFkB inh -5.2.
`C/C=C/c1ccc([C@@H]2[C@@H](CO)N3C(=O)CN(C(=O)Nc4ccc(F)cc4)C[C@@H]23)cc1` gave CD40 NFkB inh 14.6[25 µM].
Screening Cc1ccc(C(=O)Nc2nc(-c3ccco3)c(-c3ccco3)s2)o1 returned CD40 NFkB inh -0.6.
`C[C@@H]1CN([C@H](C)CO)C(=O)c2ccccc2-c2ccccc2CO[C@@H]1CN(C)Cc1ccc2c(c1)OCCN2C` gave CD40 NFkB inh 17.3[25 µM].
O=C(Nc1ccc(F)cc1)c1nn(-c2ccccc2)c(=O)cc1Cl was read as CD40 NFkB inh 84.9*.
C[C@@H]1CN([C@H](C)CO)C(=O)c2ccccc2-c2ccccc2CO[C@@H]1CN(C)C(=O)Nc1ccccc1C(F)(F)F was read as CD40 NFkB inh 1.8[25 µM].
For CN(C)C(=O)c1cccc(-c2ccc([C@@H]3[C@@H](C#N)N(C(=O)C4CCCCC4)[C@@H]3CO)cc2)c1 the results were CD40 NFkB inh -3.7.
For CCCNC(=O)N1[C@@H](C#N)[C@@H](c2ccc(-c3ccccc3F)cc2)[C@@H]1CO the results were CD40 NFkB inh 9.8[25 µM].
COc1cccc(-c2ccc3c(c2)[C@@H]2[C@@H](CCN2C(=O)c2ccc(F)cc2)[C@H](CO)N3)c1 was read as CD40 NFkB inh -7.5[25 µM].
COc1ccc(C(=O)/C=C/C(=O)N(CC(=O)NCCC(C)C)Cc2cccs2)c(O)c1 was read as CD40 NFkB inh 89.8*.
Screening CC(C)NC(=O)N(C)C[C@@H]1Oc2ccc(N)cc2CC(=O)N(C)C[C@@H]1C returned CD40 NFkB inh 0.3.
CC(C)NC(=O)N(C)C[C@H]1OCCCC[C@@H](C)Oc2ccc(NC(=O)NC3CCCCC3)cc2C(=O)N([C@H](C)CO)C[C@@H]1C was read as CD40 NFkB inh 2.0.
`N#CC(C#N)=C(N)/C(C#N)=C/c1cc(O)c(O)c(O)c1` gave CD40 NFkB inh -18.3[25 µM].
Screening C[C@@H]1CN([C@@H](C)CO)C(=O)c2c(c3ccccc3n2C)-c2ccccc2CO[C@H]1CN(C)S(=O)(=O)CC(F)(F)F returned CD40 NFkB inh -5.5[25 µM].
For CC=Cc1ccc2n(c1=O)C[C@@H]1[C@@H](CO)[C@H](C(=O)NCCC)N(Cc3cccnc3)[C@H]21 (mixture of isomers) the results were CD40 NFkB inh 5.7[25 µM].
Nc1ccc2nc(Cc3ccccc3)[nH]c2c1 was read as CD40 NFkB inh 0.8.
Screening COc1ccc(N2CCN(C(=O)Cn3c(=O)c4cccn4c4cccnc43)CC2)cc1 returned CD40 NFkB inh -4.9.
Screening O=C(Nc1nc2nc(-c3ccccc3)cc(-c3ccccc3)n2n1)c1ccco1 returned CD40 NFkB inh 27.4.
Nc1ncnc(Nc2ccccn2)c1[N+](=O)[O-] was read as CD40 NFkB inh 8.4.
`O=C(/C=C/c1ccc([N+](=O)[O-])cc1)Nc1ncc([N+](=O)[O-])s1` gave CD40 NFkB inh 91.9*.
Screening O=C(c1ccc(F)cc1)N(CC1CCC1)C[C@H]1N[C@@H](CO)[C@H]1c1ccccc1 returned CD40 NFkB inh -2.3[25 µM].
`N#C[C@@H]1[C@H](c2ccc(C#CC3CCCC3)cc2)[C@@H](CO)N1C(=O)c1cccc(F)c1` gave CD40 NFkB inh 65.6*.
`N#Cc1cccc(-c2ccc([C@@H]3[C@@H](CO)N4CCCCN(C(=O)Nc5cccc(F)c5)C[C@H]34)cc2)c1` gave CD40 NFkB inh 16.5[25 µM].
For COc1ccc2c3c([nH]c2c1)[C@@H](CO)N(C(C)=O)CC31CCN(C(=O)Nc2ccc(F)cc2F)CC1 the results were CD40 NFkB inh -4.4[25 µM].
Cc1cc(C)c2c(N)c(C(=O)Nc3nccs3)sc2n1 was read as CD40 NFkB inh 70.5*.
`CCC(C)NS(=O)(=O)c1ccc(NC(C)=O)cc1` (stereo not drawn) gave CD40 NFkB inh 8.1.
CC1=C(C#N)c2nc(N)c(C#N)c(C)c2/C1=C\c1ccccc1 was read as CD40 NFkB inh 48.9*.
CC(C)(C)[S@@](=O)N1Cc2cc(C(=O)NCC(F)(F)F)nc(-c3cccc(-c4cccc(F)c4)c3)c2[C@H]1CCO was read as CD40 NFkB inh -12.8[25 µM].
Screening C[C@@H]1CN([C@H](C)CO)C(=O)c2ccccc2-c2ccccc2CO[C@@H]1CN(C)Cc1ccc(Oc2ccccc2)cc1 returned CD40 NFkB inh 41.3[25 µM].
`CN1C(=O)c2cc(NC(=O)Cc3cccs3)ccc2OC[C@@H]2O[C@@H](CC(=O)NCCc3ccncc3)CC[C@H]21` gave CD40 NFkB inh -2.7[25 µM].
CC(C)(O)C#Cc1ccc([C@@H]2[C@H](CO)N3CCCCN(C(=O)c4ccncc4)C[C@@H]23)cc1 was read as CD40 NFkB inh -5.2[25 µM].
COc1cc(/C=N/n2cnnc2)ccc1OC(=O)c1ccncc1 was read as CD40 NFkB inh 65.0*.
`C[C@H]1CN([C@@H](C)CO)C(=O)CCCn2cc(nn2)CO[C@H]1CN(C)C(=O)C1CCCCC1` gave CD40 NFkB inh 1.4.
CC1CCCC=CC2CC(OC(=O)CN(C)C)CC2C(O)C=CC(=O)O1 (stereo not drawn) was read as CD40 NFkB inh 83.3*.
COc1ccc(OC)c(NC(=O)CN(Cc2ccc(F)cc2)C2CCCCC2)c1 was read as CD40 NFkB inh 19.9.
`O=C(O)CCCCCN1C(=O)/C(=C/c2cn(-c3ccccc3)nc2-c2cccs2)SC1=S` gave CD40 NFkB inh -3.8.
Screening COc1ccc(C2CC2/C(C)=N/OC(=O)c2cccs2)cc1 (stereo not drawn) returned CD40 NFkB inh -6.6.
COc1ccc(-c2ccc([C@@H]3[C@@H](CO)N(C(=O)c4cccc(F)c4)[C@H]3C#N)cc2)cc1 was read as CD40 NFkB inh -17.7[25 µM].
For COc1ccccc1CNC(=O)C[C@@H]1C[C@H]2c3cc(NC(=O)Nc4ccccc4F)ccc3O[C@H]2[C@@H](CO)O1 the results were CD40 NFkB inh -13.7[25 µM].
Screening COc1ccc(S(=O)(=O)Nc2ccc3c(c2)C(=O)N([C@H](C)CO)C[C@@H](C)[C@H](CN(C)Cc2ccc(C(F)(F)F)cc2)OCCCC[C@H](C)O3)cc1 returned CD40 NFkB inh 26.4[25 µM].
COc1ccccc1NC(=O)NCC1CC1(Cl)Cl (stereo not drawn) was read as CD40 NFkB inh 0.4.
CC(=O)c1ccc(-c2cnc3c(NC=O)cc(-c4ccc(N5CCN(C)CC5)cc4)cn23)cc1 was read as CD40 NFkB inh -24.6.
COc1ccc(CCNC(=O)c2cccc(S(=O)(=O)N3CCCC3)c2)cc1 was read as CD40 NFkB inh 5.4.
For O=C(C1CCOCC1)N1CC(=O)N2[C@H](CO)[C@H](c3ccc(C#CCc4ccccc4)cc3)[C@H]2C1 the results were CD40 NFkB inh 36.7[25 µM].
OCCOCCN1CCN(C2=Nc3ccccc3Sc3ccccc32)CC1 was read as CD40 NFkB inh -0.1.
For Clc1ccc(C[n+]2cc(-c3ccccc3)n3c2CCCCC3)c(Cl)c1 the results were CD40 NFkB inh 65.1*.
For O=C(Cn1cnc2ccccc2c1=O)c1ccc2c(c1)OCCO2 the results were CD40 NFkB inh -57.8.
For Cc1ccc(-c2nnc(-c3ccc4c(c3)OCO4)o2)cc1 the results were CD40 NFkB inh -65.1.
`C[C@H]1CN([C@@H](C)CO)C(=O)c2c(c3ccccc3n2C)-c2ccccc2CO[C@@H]1CN(C)Cc1cccnc1` gave CD40 NFkB inh -13.2[25 µM].
Screening Cc1ccnn1-c1ccc(C(=O)NCc2ccccc2CN2CCOCC2)cc1 returned CD40 NFkB inh 2.5.
For CCOC(=O)c1cn2nc(N3CCCCC3)ccc2n1 the results were CD40 NFkB inh 66.3*.
Screening CN1[C@H](CO)[C@H]2c3ccccc3N(C(=O)Nc3cc(F)ccc3F)C[C@H]21 returned CD40 NFkB inh 2.7[25 µM].
